Measurements published in PubChem BioAssay AID1159580 (chemical genetic matrix, 2015).
The campaign covered roughly 5,500 compounds. About 2,000 (36%) were called active. Another 18% or so got no clear call; they are omitted. Rule as the data show it: active = normalized growth mostly below about 0.91 (no sharp cut-off); inconclusive = no clear call, values can overlap the other calls; inactive = mostly above about 0.92. Some of the results follow.

Test: chemical genetic growth profiling, strain panel (AID 1159580);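 also: tested at 20 µM; growth read once vehicle control cultures reached saturation at 30 °C; 1 = growth at the plate median or of vehicle wells; lower values mean less growth of the strain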
Settings: S. cerevisiae deletion strains, growth OD
[1] = locus YAR019C, strain CDC15, stronger effect = lower value
[2] = locus YBL105C, strain PKC1, stronger effect = lower value
[3] = locus YBR135W, strain CKS1, stronger effect = lower value
[4] = locus YBR136W, strain MEC1, stronger effect = lower value
[5] = locus YBR160W, strain CDC28, stronger effect = lower value
[6] = locus YDL017W, strain CDC7, stronger effect = lower value
[7] = locus YDL028C, strain MPS1, stronger effect = lower value
[8] = locus YDL101C, strain DUN1, stronger effect = lower value
[9] = locus YDL108W, strain KIN28, stronger effect = lower value
[10] = locus YDL132W, strain cdc53, stronger effect = lower value
[11] = locus YDL214C, strain PRR2, stronger effect = lower value
[12] = locus YDR052C, strain DBF4, stronger effect = lower value
[13] = locus YDR054C, strain cdc34, stronger effect = lower value
[14] = locus YDR226W, strain ADK1, stronger effect = lower value
[15] = locus YDR477W, strain SNF1, stronger effect = lower value
[16] = locus YER123W, strain YCK3, stronger effect = lower value
[17] = locus YER133W, strain GLC7, stronger effect = lower value
[18] = locus YFL009W, strain cdc4, stronger effect = lower value
[19] = locus YFL029C, strain CAK1, stronger effect = lower value
[20] = locus YFR003C, strain YPI1, stronger effect = lower value
[21] = locus YFR019W, strain FAB1, stronger effect = lower value
[22] = locus YFR028C, strain CDC14, stronger effect = lower value
[23] = locus YGR040W, strain KSS1, stronger effect = lower value
[24] = locus YGR052W, strain FMP48, stronger effect = lower value
[25] = locus YGR092W, strain DBF2, stronger effect = lower value
[26] = locus YHR030C, strain SLT2, stronger effect = lower value
[27] = locus YHR079C, strain IRE1, stronger effect = lower value
[28] = locus YHR082C, strain KSP1, stronger effect = lower value
[29] = locus YHR205W, strain SCH9, stronger effect = lower value
[30] = locus YIL147C, strain SLN1, stronger effect = lower value
[31] = locus YJL095W, strain BCK1, stronger effect = lower value
[32] = locus YJL128C, strain PBS2, stronger effect = lower value
[33] = locus YJL157C, strain FAR1, stronger effect = lower value
[34] = locus YJR016C, strain ILV3, stronger effect = lower value
[35] = locus YJR066W, strain TOR1 (second series), stronger effect = lower value
[36] = locus YJR066W, strain TOR1, stronger effect = lower value
[37] = locus YKL048C, strain ELM1, stronger effect = lower value
[38] = locus YKL067W, strain YNK1, stronger effect = lower value
[39] = locus YKL101W, strain HSL1, stronger effect = lower value
[40] = locus YKL193C, strain SDS22, stronger effect = lower value
[41] = locus YKL203C, strain TOR2, stronger effect = lower value
[42] = locus YLR113W, strain HOG1, stronger effect = lower value
[43] = locus YLR133W, strain CKI1, stronger effect = lower value
[44] = locus YLR403W, strain SFP1, stronger effect = lower value
[45] = locus YML070W, strain DAK1, stronger effect = lower value
[46] = locus YMR001C, strain CDC5, stronger effect = lower value
[47] = locus YMR205C, strain PFK2 (second series), stronger effect = lower value
[48] = locus YMR277W, strain FCP1, stronger effect = lower value
[49] = locus YNL006W, strain LST8, stronger effect = lower value
[50] = locus YNL020C, strain ARK1, stronger effect = lower value
[51] = locus YNL161W, strain CBK1, stronger effect = lower value
[52] = locus YNL183C, strain NPR1, stronger effect = lower value
[53] = locus YNL207W, strain RIO2, stronger effect = lower value
[54] = locus YNL222W, strain SSU72, stronger effect = lower value
[55] = locus YNL307C, strain MCK1 (second series), stronger effect = lower value
[56] = locus YOL078W, strain AVO1, stronger effect = lower value
[57] = locus YOL136C, strain PFK27, stronger effect = lower value
[58] = locus YOR061W, strain CKA2, stronger effect = lower value
[59] = locus YOR119C, strain RIO1, stronger effect = lower value
[60] = locus YOR231W, strain MKK1, stronger effect = lower value
[61] = locus YOR329C, strain SCD5, stronger effect = lower value
[62] = locus YPL031C, strain PHO85, stronger effect = lower value
[63] = locus YPL153C, strain RAD53, stronger effect = lower value
[64] = locus YPL204W, strain HRR25, stronger effect = lower value
[65] = locus YPL209C, strain IPL1, stronger effect = lower value
[66] = locus YPL256C, strain CLN2, stronger effect = lower value
[67] = locus YPR025C, strain CCL1, stronger effect = lower value
[68] = locus YPR106W, strain ISR1, stronger effect = lower value
[69] = locus YPR111W, strain DBF20, stronger effect = lower value
[70] = strain NNK1, stronger effect = lower value
[71] = strain TSCII, stronger effect = lower value
[72] = locus YMR263W, strain SAP30, stronger effect = lower value
[73] = locus YNL153C, strain GIM3, stronger effect = lower value
[74] = locus YPL055C, strain LGE1, stronger effect = lower value

Measured: normalized growth

N#Cc1c(N)sc2c1CCc1ccccc1-2
active: [2] 0.897 | [6] 0.899 | [10] 0.884 | [11] 0.671 | [12] 0.905 | [14] 0.887 | [15] 0.546 | [16] 0.596 | [17] 0.499 | [20] 0.894 | [22] 0.884 | [23] 0.452 | [24] 0.508 | [26] 0.479 | [28] 0.568 | [29] 0.558 | [33] 0.605 | [34] 0.892 | [35] 0.474 | [36] 0.458 | [37] 0.798 | [38] 0.664 | [39] 0.66 | [40] 0.888 | [41] 0.489 | [42] 0.806 | [43] 0.593 | [44] 0.401 | [45] 0.642 | [46] 0.886 | [47] 0.69 | [48] 0.88 | [49] 0.903 | [50] 0.611 | [51] 0.898 | [52] 0.492 | [53] 0.867 | [55] 0.508 | [57] 0.636 | [58] 0.616 | [59] 0.506 | [62] 0.464 | [63] 0.494 | [64] 0.491 | [65] 0.888
inactive: [1] 0.896 | [3] 0.898 | [4] 0.896 | [5] 0.905 | [7] 0.898 | [8] 0.929 | [9] 0.898 | [13] 0.89 | [18] 0.903 | [19] 0.891 | [21] 0.833 | [25] 0.545 | [27] 0.593 | [30] 0.894 | [31] 0.508 | [32] 0.918 | [54] 0.897 | [56] 0.898 | [60] 0.653 | [61] 0.91 | [66] 0.97 | [67] 0.911 | [68] 0.918 | [69] 0.912 | [70] 0.915 | [71] 0.899

COc1ccc(-c2ccc(N)[n+](CCCC(=O)O)n2)cc1
inactive: locus YAL040C, strain CLN3, stronger effect = lower value 1.05 | locus YCL061C, strain MRC1 (second series), stronger effect = lower value 1 | locus YDR363W, strain ESC2, stronger effect = lower value 1.01 | locus YER002W, strain NOP16, stronger effect = lower value 0.993 | [72] 1.01 | locus YMR307W, strain GAS1, stronger effect = lower value 1.01 | [73] 1.03 | locus YNL175C, strain NOP13, stronger effect = lower value 1 | locus YNL197C, strain WHI3, stronger effect = lower value 1.01 | locus YNL224C, strain SQS1, stronger effect = lower value 1.01 | locus YOR083W, strain WHI5 (second series), stronger effect = lower value 1.02 | [74] 1.01

COc1ccc(/C(C)=N\NC2=NCCCN2)cc1
inactive: locus YAL013W, strain DEP1, stronger effect = lower value 1 | locus YBR229C, strain ROT2, stronger effect = lower value 1.01 | locus YCL061C, strain MRC1, stronger effect = lower value 1 | [8] 1.03 | locus YDR150W, strain NUM1, stronger effect = lower value 0.999 | locus YEL061C, strain CIN8, stronger effect = lower value 0.991 | locus YGR078C, strain PAC10, stronger effect = lower value 1 | [26] 0.987 | locus YHR087W, strain rtc3, stronger effect = lower value 0.993 | locus YJL187C, strain SWE1, stronger effect = lower value 1.01 | locus YJR043C, strain POL32, stronger effect = lower value 0.998 | locus YJR075W, strain HOC1, stronger effect = lower value 0.986 | locus YKL190W, strain CNB1, stronger effect = lower value 0.973 | locus YLR039C, strain RIC1, stronger effect = lower value 0.957 | locus YLR058C, strain SHM2 (second series), stronger effect = lower value 0.991 | locus YLR085C, strain ARP6, stronger effect = lower value 0.982 | locus YLR262C, strain YPT6, stronger effect = lower value 0.978 | locus YML094W, strain GIM5, stronger effect = lower value 1.08 | locus YMR219W, strain ESC1, stronger effect = lower value 0.997 | [72] 1 | [73] 1.01 | locus YNL298W, strain CLA4 (second series), stronger effect = lower value 0.966 | locus YNL322C, strain KRE1, stronger effect = lower value 1 | locus YNR030W, strain Alg12, stronger effect = lower value 0.993 | [74] 1.01 | locus YPL241C, strain CIN2, stronger effect = lower value 1.03 | locus YPR135W, strain CTF4, stronger effect = lower value 1.04

CCCCCc1ccc(-c2nc(SCC(C)=O)n[nH]2)cc1
active: [26] 0.565 | [37] 0.688 | [39] 0.714 | [42] 0.585 | [66] 0.6
inactive: [1] 0.933 | [2] 0.95 | [3] 0.959 | [4] 0.948 | [5] 0.947 | [6] 0.957 | [7] 0.932 | [8] 0.956 | [9] 0.949 | [10] 0.971 | [11] 0.835 | [12] 0.97 | [13] 0.922 | [14] 0.942 | [15] 0.773 | [16] 0.761 | [17] 0.838 | [18] 0.926 | [19] 0.938 | [20] 0.96 | [21] 0.885 | [22] 0.962 | [23] 0.748 | [24] 0.734 | [25] 0.662 | [27] 0.636 | [28] 0.825 | [29] 0.799 | [30] 0.937 | [31] 0.658 | [32] 0.846 | [33] 0.85 | [34] 0.953 | [35] 0.73 | [36] 0.721 | [38] 0.831 | [40] 0.95 | [41] 0.875 | [43] 0.86 | [44] 0.829 | [45] 0.784 | [46] 0.94 | [47] 0.864 | [48] 0.932 | [49] 0.947 | [50] 0.856 | [51] 0.958 | [52] 0.767 | [53] 0.947 | [54] 0.948 | [55] 0.826 | [56] 0.963 | [57] 0.82 | [58] 0.8 | [59] 0.779 | [60] 0.661 | [61] 0.949 | [62] 0.749 | [63] 0.688 | [64] 0.702 | [65] 0.96 | [67] 0.954 | [68] 0.928 | [69] 0.913 | [70] 0.934 | [71] 0.936
